Assay results: PubChem BioAssay AID588849 (Broad Institute, 2011)
Entries with a potency or affinity are not part of this list. Activity calls are given as the source filed them. How the calls were made is not given here.

What follows are compounds tested against CAAX prenyl protease 2 (Homo sapiens) (UniProt Q9Y256) (assay: human Rce1 protease inhibitors, dose response, biochemical, yeast membranes, quenched-peptide fluorescence, cherry-pick (AID 588849)). Settings: yeast membrane fractions expressing human Rce1, quenched-peptide fluorescence, 4 h; series mostly up to 10 µM.
Chain of CAAX prenyl protease 2 (Homo sapiens) (Q9Y256 whole entry, looked up): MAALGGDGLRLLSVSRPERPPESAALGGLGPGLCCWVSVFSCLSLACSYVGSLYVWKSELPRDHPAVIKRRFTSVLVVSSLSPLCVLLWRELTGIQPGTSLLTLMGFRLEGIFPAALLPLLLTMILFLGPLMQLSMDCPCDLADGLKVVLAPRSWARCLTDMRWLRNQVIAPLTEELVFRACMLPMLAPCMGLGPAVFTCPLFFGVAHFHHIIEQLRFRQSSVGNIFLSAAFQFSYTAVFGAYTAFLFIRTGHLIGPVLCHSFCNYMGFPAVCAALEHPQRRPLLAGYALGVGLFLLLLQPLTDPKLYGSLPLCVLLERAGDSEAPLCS

outcome, inactive:
COc1cc(-c2nc3ccccn3c2/N=C/c2ccccc2)ccc1O
Cc1cccc(NC(=O)C2(c3ccc([N+](=O)[O-])cc3)CCCC2)c1
c1cnn(Cc2cnc(N3CCOCC3)s2)c1
COc1ccc(Cl)cc1C(=O)Nc1ccc2c(c1)OCO2
CCOC(=O)c1sc2nc(C3CC3)cc(-c3ccc(F)cc3)c2c1N
CCOC(=O)c1cc2c(=O)n3cccc(C)c3nc2n(CC(C)C)c1=NC(=O)c1ccco1
O=S(=O)(c1ccccc1)c1cnn2c(C(F)(F)F)cc(-c3ccc(F)cc3)nc12
CCCCOc1ccc(Cc2c(COCC)[nH]c(=S)[nH]c2=O)cc1
COc1cc2c(cc1OC)C(C)N(C(=O)c1cc3c(=O)oc4ccc(C)cc4c3s1)CC2 (centres undefined)
CCn1c(COc2cccc(C)c2)nnc1SCC(=O)NC1CCCC1
COc1ccc(CCN(C)C(=O)c2ccc(S(=O)(=O)Nc3ccccc3C)cc2)cc1OC
O=C(Nc1ccc(F)cc1)Oc1ccccc1N1CCOCC1
CN1CCN(Cc2c(C(=O)N/N=C/c3cccc(Br)c3)nnn2-c2nonc2N)CC1
COc1ccc(-c2nc(CC(=O)O)cs2)cc1OC
Cc1ccc(SCc2c(C(=O)N/N=C/c3ccccc3)nnn2-c2nonc2N)cc1
CCOC(=O)c1c(NC(=O)COc2ccccc2F)sc2c1CC(C)(C)NC2(C)C
c1ccc(-n2nnnc2SCc2cn3cccnc3n2)cc1
Cc1ccc(OCCn2c3ccccc3n3nc(C)c(=O)nc23)cc1
CCOC(=O)[C@@H]1[C@H]2COc3ccc(Br)cc3[C@@H]2N2C(=O)N(c3cccc(Cl)c3)C(=O)[C@]12C
COCCN1C(=O)/C(=C/c2ccc(Oc3ccc([N+](=O)[O-])cn3)c(OC)c2)SC1=Nc1ccccc1
Cc1ccccc1NS(=O)(=O)c1ccc(C(=O)NCC(c2ccccc2)N(C)C)cc1 (centres undefined)
NC(=O)CCCn1c(C(=O)c2cc(Cl)c(N)c(Cl)c2)c2ccc(C(F)(F)F)cc2[n+]1[O-]
CCOC(=O)C[n+]1ccc2c([nH]c3ccccc32)c1C
O=C(C1=C[C@@H](C2CC2)C[C@@H](OCc2ccc(CO)cc2)O1)N1CCN(Cc2ccccc2)CC1
COc1ccc(Br)cc1C(=O)Nc1cc(C)cc(C)c1
COC(C[C@@H]1O[C@@H]1C(=O)[C@@H](C)OCc1ccccc1)OC
CCN(Cc1ccccc1)S(=O)(=O)c1ccc(C(=O)N(CCCN(C)C)c2nc3cc(C)cc(C)c3s2)cc1
COC(C[C@@H](O)C[C@H](O)[C@H](C)OCc1ccccc1)OC
C/C(CC(=O)NCc1ccco1)=N\NC(=O)c1ccc([N+](=O)[O-])cc1Cl
COc1cccc(-c2nc(C#N)c(N3CCN(C(=O)c4ccco4)CC3)o2)c1
COc1ccc(OC)c(Cc2nnc(CCC(=O)N3CCN(C4CCCC4)CC3)o2)c1
O=C(Nc1ncccn1)c1ccc([N+](=O)[O-])cc1
CC(Cc1cccs1)NC(=O)Nc1ccc([N+](=O)[O-])cc1 (centres undefined)
Cc1ccc(S(=O)(=O)c2cn(C)c3cc(N4CCOCC4)c(F)cc3c2=O)cc1
COc1cccc(CNc2nc3nc(C)cc(C)n3n2)c1
CCNC(=S)NNC(=O)CCn1cc(C)cn1
Cc1ccc(C(=O)c2c3ccc(C(F)(F)F)cc3[n+]([O-])n2CCCC(N)=O)cc1
N#CC(/C(=N/S(=O)(=O)c1cccs1)c1ccccc1)c1nc2ccccc2[nH]1 (centres undefined)
COc1cccc(-c2csc(N3CCN(C(=O)NC45CC6CC(CC(C6)C4)C5)CC3)n2)c1
